The nature of assay [1]: qHTS assay to identify small molecule agonists of the vitamin D receptor (VDR) signaling pathway - cell viability counter screen (AID 743224). Further: nearly all actives have a fitted effect of over 50% in size. Further: potency means the concentration at half of the fitted maximal effect. The essentials: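 Cells: VDR-bla, 2,000/well, settled 4 h. Treatment: compounds in DMSO, 16 h, 37C/5% CO2. Readout: CellTiter-Glo luminescence after 30 min RT.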
(In qHTS, concentration-response curves come from the screen itself.)

Assay [2] can be described thus: qHTS assay to identify small molecule antagonists of the vitamin D receptor (VDR) signaling pathway - cell viability counter screen (AID 743225). Further: nearly all actives have a fitted effect of over 50% in size. Further: potency means the concentration at half of the fitted maximal effect. In a few lines: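 Compounds were pinned onto VDR-bla HEK 293T cells together with 1-alpha,25-dihydroxyvitamin D3 at 3 nM final. After 16 h at 37C and 5% CO2 plus the reporter readout, cell viability was measured by CellTiter-Glo luminescence (30 min, room temperature).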

A short description of assay [3]: qHTS assay to identify small molecule agonists of the NFkB signaling pathway (AID 1159509; active means well fitted curve in the direction sought with a large enough effect in the signal ratio in the repeat runs, not every such curve was filed as active; the % refers to the signal ratio; further: series mostly up to about 61 µM). The essentials:
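Readout: FRET fluorescence, 405 nm excitation, 460/530 nm emission; beta-lactamase expression disrupts FRET. Cells: ME-180 stably carrying NF-kB-driven bla reporter. Compound exposure 5 hr, 37 C, 5% CO2.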

Assay [4] is described as follows: qHTS assay to identify small molecule agonists of the NFkB signaling pathway - cell viability counter screen (AID 1159515; calls by dose curve; further: series mostly up to about 61 µM; nearly all actives have a fitted effect of over 55% in size). In a few lines:
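Cells are seeded (2,000 NFkB-bla ME-180 per well), rested overnight, and dosed with DMSO-dissolved compounds for 5 hr at 37 C. Viability is then read by CellTiter-Glo luminescence after 30 min at room temperature.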

The nature of assay [5]: qHTS assay to identify small molecule agonists of the endoplasmic reticulum stress response signaling pathway (AID 1159516; active means well fitted activation curve with a large enough effect in the signal ratio in the repeat runs, not every such curve was filed as active; the % refers to the signal ratio). In a few lines:
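Cells are seeded at 1,500 per well and incubated overnight. Compounds in DMSO are added for 5 hr at 37 C, then beta-lactamase FRET substrate for 2 hr at room temperature, and fluorescence at 460 and 530 nm is measured.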

Assay [6] is described as follows: qHTS assay to identify small molecule agonists of the endoplasmic reticulum stress response signaling pathway - cell viability counter screen (AID 1159517; calls by dose curve;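 further: HeLa cells carrying an ER stress response element beta-lactamase reporter; series mostly up to about 61 µM; nearly all actives have a fitted effect of over 50% in size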). In a few lines: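 Cytotoxicity of test compounds toward ESRE-bla HeLa cells was assessed after 5 hr exposure. The luminescent CellTiter-Glo signal was measured 30 min after reagent addition.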
Assay [7] has as its target Nuclear receptor ROR-gamma (Homo sapiens) (UniProt P51449). Description: qHTS assay to identify small molecule antagonists of the retinoid-related orphan receptor gamma (ROR-gamma) signaling pathway (AID 1159521;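 further: CHO cells with doxycycline inducible ROR-gamma driving an RORE luciferase reporter; top concentration of the series differs between compounds; nearly all actives have a fitted effect of over 50% in size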). In a few lines:
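Test compounds were applied to Tet-on RORγ CHO cells 2 h ahead of doxycycline hyclate (1 uM final). Luciferase reporter activity was quantified by luminescence after 16 h at 37 C and 5% CO2.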

A short description of assay [8]: qHTS assay to identify small molecule agonists of the AP-1 signaling pathway - cell viability counter screen (AID 1159525; calls by dose curve; further: nearly all actives have a fitted effect of over 55% in size). In a few lines: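 Each titration point was normalised to DMSO and tetra n-octyl ammonium bromide controls. The read was Cell Titer Glo luminescence after 30 min at RT, following 5 h compound exposure of ME-180 AP-1-bla cells at 37 °C.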
Assay [9] in a line: qHTS assay to identify small molecule agonists of the AP-1 signaling pathway (AID 1159526; calls by dose curve).
Assay [10] concerns the target Retinoic acid receptor RXR-alpha (Homo sapiens) (UniProt P19793). In words: qHTS assay to identify small molecule agonists of the RXR signaling pathway (AID 1159527; calls by dose curve; further: nearly all actives have a fitted effect of over 35% in size). The essentials:
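Using 9-cis retinoic acid as the reference agonist, chemicals were tested in HEK 293T cells […] for 16 hr; substrate loading lasted 2 hr at room temperature.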

The nature of assay [11]: qHTS assay to identify small molecule agonists of the RXR signaling pathway - cell viability counter screen (AID 1159529). The essentials: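 Compounds dissolved in DMSO were pinned onto HEK 293T cells carrying a beta-lactamase reporter under RXR-alpha control and incubated 16 hr. Cytotoxicity was then quantified by CellTiter-Glo luminescence.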
Assay [12] can be described thus: qHTS assay to identify small molecule antagonists of the retinoid acid receptor (RAR) signaling pathway - cell viability counter screen (AID 1159551). Further: nearly all actives have a fitted effect of over 35% in size. The essentials: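 Cells (C3RL4) are plated, incubated overnight, dosed with compound in DMSO, then given retinol at 1 uM final. After 6 h at 37 C, CellTiter-Glo is added and luminescence read following 30 min at room temperature.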

A short description of assay [13]: qHTS assay to identify small molecule antagonists of the retinoic acid receptor (RAR) signaling pathway (AID 1159552; further: nearly all actives have a fitted effect of over 50% in size). In a few lines: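 Test chemicals and DMSO controls were pin-transferred onto C3RL4 cells a day after seeding; retinol (1 uM final) followed at once. Luminescent reporter output was quantified after 6 hr of co-incubation and 30 min with detection reagent.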

Assay [14] can be described thus: qHTS assay to identify small molecule antagonists of the retinoid-related orphan receptor gamma (ROR-gamma) signaling pathway - cell viability counter screen (AID 1159520). Further: nearly all actives have a fitted effect of over 50% in size. The essentials: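 Tet-on ROR gamma CHO cells (1,000/well) were plated 4 hr, given compounds in DMSO for 2 hr at 37 C, then induced with 1 uM final doxycycline for 16 hr. Viability was read as ATP by CellTiter-Glo luminescence after 30 min.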

Assay [15] in a line: qHTS assay to identify small molecule agonists of the retinoic acid receptor (RAR) signaling pathway (AID 1159553). The essentials:
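Seed C3RL4 reporter cells at 1,000 per well and incubate overnight at 37 C. Add compounds in DMSO, incubate 6 hr. Add luciferase reagent, wait 30 min at room temperature, read luminescence.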

Each structure is given as a SMILES string. Several values for one entry are separate records, joined by “and”; a condition that tells them apart may be missing. Equal values may be shown once. Records with an inconclusive call do not appear. More than one record can exist for a structure, and the calls need not agree. Activity calls are given as the source filed them. Unless noted, the call rests on the fitted dose curve; in most records, active means well fitted curve in the direction sought with a large enough effect in the repeat runs; inconclusive means weak or mixed curves; inactive means no such curve, though single readings can be large; an effect the other way counts as inactive or inconclusive.

Retinoic acid receptor RXR-alpha (Homo sapiens), sequence (P19793 whole entry, looked up): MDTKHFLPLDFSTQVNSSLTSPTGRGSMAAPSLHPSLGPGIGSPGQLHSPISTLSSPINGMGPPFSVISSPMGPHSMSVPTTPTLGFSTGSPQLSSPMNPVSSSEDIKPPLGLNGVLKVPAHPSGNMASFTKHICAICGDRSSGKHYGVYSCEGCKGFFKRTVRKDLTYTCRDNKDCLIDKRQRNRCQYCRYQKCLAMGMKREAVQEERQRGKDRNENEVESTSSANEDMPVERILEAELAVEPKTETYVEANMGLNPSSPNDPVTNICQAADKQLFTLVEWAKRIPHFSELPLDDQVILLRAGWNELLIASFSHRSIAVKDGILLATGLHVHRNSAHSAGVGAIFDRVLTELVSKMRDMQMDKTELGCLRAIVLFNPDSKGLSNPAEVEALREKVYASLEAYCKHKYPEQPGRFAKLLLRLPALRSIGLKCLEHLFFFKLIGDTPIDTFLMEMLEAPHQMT

Turning to `CC(CCC(=O)O)(c1ccc(O)cc1)c1ccc(O)cc1`, the Potency result in assay [1], in assay [2], in assay [4], in [5], in assay [6] and in assay [7] was “inactive” throughout. Moreover, the Potency result in assay [8], in [10], in assay [11], in [12] and in assay [13] was “inactive” throughout. Further, the compound was classed as inactive in assay [3] and in [9].

In the case of `CCCCC(CC)COP(=O)(OCC(CC)CCCC)OCC(CC)CCCC` (stereo unspecified), the Potency entry in assay [1], in assay [2], in assay [4], in assay [5], in assay [6] and in assay [14] was “inactive” throughout. Moreover, the Potency result in assay [7], in assay [8], in assay [10], in assay [11] and in assay [12] was “inactive” each time. Also, the compound was called inactive in [3] and in [9].

In the case of `CC(=O)CC/C=C(\C)CCC=C(C)C`, the Potency result in [1], in [4], in [5], in assay [6], in [7] and in assay [8] was “inactive” in each case. In addition, the Potency entry in assay [10], in assay [11] and in [12] was “inactive” throughout. Moreover, the outcome in assay [3] and in [9] was inactive.

Regarding `O=[N+]([O-])c1ccc2c(c1)Cc1ccccc1-2`, the Potency result in assay [1], in assay [2], in assay [4], in [5], in [6] and in [7] was “inactive” in each case. For the same compound, the Potency entry in assay [8], in assay [10], in assay [11], in assay [12] and in assay [13] was “inactive” in each case. The result in assay [3] and in assay [9] was inactive.

On to `O=P(O)(O)O`, for which the Potency result in assay [1], in [4], in [5], in assay [6], in assay [7] and in [8] was “inactive” in each case. Besides, the Potency entry in [10], in [11], in [12], in [13] and in assay [15] was “inactive” each time. Further, the Potency result in assay [2] was “inactive and 5.49 µM (active)”. Also, the compound was called inactive in assay [3] and in [9].

For `CCCCC(CC)COCC1CO1` (stereo unspecified), the Potency entry in [1], in assay [4], in [5], in assay [6], in assay [7] and in assay [8] was “inactive” each time. Besides, the Potency entry in [10], in assay [11], in [12] and in [13] was “inactive” throughout. The call in assay [3] and in assay [9] was inactive.

As for `CCC(C)(O)CCCC(C)C` (stereo unspecified), the Potency result in assay [1], in assay [2], in assay [4], in [5], in [6] and in assay [14] was “inactive” in each case. For the same compound, the Potency result in assay [8], in assay [10], in [11], in assay [12] and in assay [13] was “inactive” throughout. The outcome in assay [3] and in [9] was inactive.

As for `COC(=O)Nc1nc2ccc(S(=O)c3ccccc3)cc2[nH]1` (stereo unspecified), the Potency result in assay [1], in assay [2], in assay [4], in assay [5], in assay [6] and in [14] was “inactive” throughout. For the same compound, the Potency entry in [7], in assay [8], in assay [10], in assay [11] and in assay [12] was “inactive” each time. Also, the compound was called inactive in assay [3] and in [9].

`CC(C)OC=O`: in [1], the Potency was 52 µM (active) and inactive. Further, the Potency result in assay [2], in assay [4], in [5], in [6], in assay [7] and in assay [8] was “inactive” each time. For the same compound, the Potency result in assay [10], in assay [11], in [12], in assay [13] and in assay [15] was “inactive” throughout. Further, the compound was called inactive in assay [3] and in assay [9].
